Potency and outcome data for four molecules are collected here from PubChem BioAssay (Tox21).

Each structure is given as a SMILES string. Inconclusive results are not listed. Active and inactive are the calls of the source. Unless noted, calls come from the whole dose curve; as a rule, active = well fitted curve in the direction sought with a large enough effect in the repeat runs; inconclusive = weak or mixed curves; inactive = no such curve, though single readings can be large; an effect the other way counts as inactive or inconclusive.

The nature of assay [1]: qHTS assay for small molecule agonists of the p53 signaling pathway (AID 651631; calls by dose curve; note: nearly all actives have a fitted effect of over 15% in size). The procedure, abridged:
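HCT-116 p53RE-bla reporter line, 16 h compound treatment at 37 °C, then fluorescence after 2 h with B/G FRET substrate.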
(qHTS replaces the single test concentration by a dilution series.)

Assay [2] is described as follows: qHTS assay for small molecule agonists of the p53 signaling pathway - cell viability (AID 651633; calls by dose curve;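 note: p53RE-bla HCT reporter cells with a stable beta-lactamase p53 reporter; series mostly up to about 83 µM; nearly all actives have a fitted effect of over 30% in size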). In short, it runs like this: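 Viability counter-read: CellTiter-Glo luminescence (30 min, room temperature) in the same p53RE-bla plates. These plates had been exposed to compounds for 16 h at 37 C.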
A short description of assay [3]: qHTS assay for small molecules that induce genotoxicity in human embryonic kidney cells expressing luciferase-tagged ATAD5 - cell viability (AID 651634; calls by dose curve; note: nearly all actives have a fitted effect of over 25% in size). In short, it runs like this: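 Quantitative high-throughput format. HEK293T cells expressing ATAD5 fused to luciferase were plated at 2,000 cells/well and treated 15.5 hr with compound versus DMSO. Viability was determined by fluorescent live-cell protease substrate, 30 min at 37C.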

Assay [4] is described as follows: qHTS assay for small molecule disruptors of the mitochondrial membrane potential - cell viability (AID 720634; calls by dose curve;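 note: human HepG2 liver cancer cells; series mostly up to about 83 µM; nearly all actives have a fitted effect of over 20% in size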). The procedure, abridged:
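Same-well counter-screen: following the MMP dye addition, CellTiter-Glo was added to 1 hr compound-treated HepG2 cells and luminescence read after 30 min at room temperature.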

Assay [5] is described as follows: qHTS assay for small molecule disruptors of the mitochondrial membrane potential (AID 720635). Note: potency is the fitted concentration of half-maximal effect. In short, it runs like this:
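Mitochondrial membrane potential tracked with Mito-MPS dye, red aggregates (ex 540/em 590 nm) against green monomers (ex 490/em 535 nm). Compound treatment 1 hr at 37C, dye 30 min in HepG2.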

Assay [6] can be described thus: qHTS assay to test for compound auto fluorescence at 590 nm (red) in HepG2 cells (AID 720674). In short, it runs like this: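 We screened compounds on adherent HepG2 cells, incubating them for an hour at 37 C in 5% CO2 before reading emission at 590 nm under 540 nm excitation; values reflect equivalence to Rose Bengal sodium fluorescence.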
The nature of assay [7]: qHTS assay to test for compound auto fluorescence at 535 nm (green) in HepG2 cells (AID 720675).
Assay [8] in a line: qHTS assay to test for compound auto fluorescence at 460 nm (blue) in HEK293 cells (AID 720678). The procedure, abridged: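 Triamterene serves as the blue fluorophore standard. Compound signal at 405/460 nm is read in HEK293 wells (2,000 cells, 10% dialyzed FBS) after overnight treatment at 37C.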
A short description of assay [9]: qHTS assay to test for compound auto fluorescence at 590 nm (red) in HEK293 cells (AID 720679). The procedure, abridged:
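We plated HEK293 cells in 10% dialyzed FBS medium, let them adhere for 4-5 hr, then added 23 nL compound. Overnight at 37C and 5% CO2 preceded fluorescence measurement at 540/590nm.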

The nature of assay [10]: qHTS assay to test for compound auto fluorescence at 535 nm (green) in HEK293 cells (AID 720680).
The nature of assay [11]: qHTS assay to test for compound auto fluorescence at 535 nm (green) in HEK293 cell free culture (AID 720682). The procedure, abridged:
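Steps: dispense DMEM/10% FBS into empty wells; pin in compound or DMSO; measure fluorescence at 485/535 nm. Values are fluorescein equivalents.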

Assay [12] can be described thus: qHTS assay to test for compound auto fluorescence at 590 nm (red) in HEK293 cell free culture (AID 720683). In short, it runs like this:
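Red-channel autofluorescence of compounds in culture medium (DMEM, 10% FBS), no cells, measured at 540/590 nm. Rose Bengal sodium is the reference fluorophore for equivalence.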

The nature of assay [13]: qHTS assay to test for compound auto fluorescence at 590 nm (red) in HepG2 cell free culture (AID 720684). In short, it runs like this:
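Cell-free; medium MEM + 10% FBS; compound or DMSO added by pintool; read Ex 540/Em 590 nm; Rose Bengal sodium as red reference fluorophore.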

Assay [14] can be described thus: qHTS assay to test for compound auto fluorescence at 460 nm (blue) in HepG2 cell free culture (AID 720685). In short, it runs like this:
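Cell-free plates of MEM plus 10% FBS received 23 nL compound or DMSO vehicle; blue-channel (405/460 nm) intensity scored against triamterene as reference fluorophore.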

Assay [15] is described as follows: qHTS assay to test for compound auto fluorescence at 535 nm (green) in HepG2 cell free culture (AID 720686).
A short description of assay [16]: qHTS assay to test for compound auto fluorescence at 460 nm (blue) in HepG2 cells (AID 720687). In short, it runs like this: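 Blue-channel autofluorescence (Ex/Em 405/460 nm, triamterene-equivalent) was measured after 1 hr compound exposure at 37 C, 5% CO2. Cells were HepG2, plated overnight at 37 C in MEM plus 10% FBS.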
The target of assay [17] is Glucocorticoid receptor (Homo sapiens) (UniProt P04150). Description: qHTS assay to identify small molecule agonists of the glucocorticoid receptor (GR) signaling pathway (AID 720691; active = well fitted activation curve with a large enough effect in the signal ratio in the repeat runs, not every such curve was filed as active; the % refers to the signal ratio). In short, it runs like this:
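A HeLa cervical cancer line expressing GR and a glucocorticoid response element-driven beta-lactamase gene is treated with compounds for 18 h; LiveBLAzer B/G FRET substrate is then applied and fluorescence read.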

The nature of assay [18]: qHTS assay for small molecules that induce genotoxicity in human embryonic kidney cells expressing luciferase-tagged ATAD5 (AID 651632). Note: nearly all actives have a fitted effect of over 15% in size. The procedure, abridged:
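Test compounds were delivered by pin tool onto HEK293T reporter cells (2,000/well) expressing ATAD5 fused to luciferase. After 16 hr at 37C, 5% CO2, Amplite was added for 30 min at room temperature and luminescence was measured.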

Assay [19] in a line: qHTS assay to test for compound auto fluorescence at 460 nm (blue) in HEK293 cell free culture (AID 720681). The procedure, abridged:
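Blue fluorescence (Ex 405/Em 460 nm, triamterene-equivalent) was read immediately after pin transfer of compound or DMSO into medium (DMEM, 10% FBS) without cells.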

Assay [20] concerns the target Glucocorticoid receptor (Homo sapiens) (UniProt P04150). As to the kind of experiment: qHTS assay to identify small molecule antagonists of the glucocorticoid receptor (GR) signaling pathway (AID 720692; active = well fitted inhibition curve with a large enough effect in the signal ratio in the repeat runs, not every such curve was filed as active; the % refers to the signal ratio). The procedure, abridged:
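GRE-bla HeLa line, dex-stimulated (5 nM final). Compound exposure 18 h, 37 C. Beta-lactamase FRET read after 2 h RT substrate.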

Glucocorticoid receptor (Homo sapiens), sequence (P04150 whole entry, looked up): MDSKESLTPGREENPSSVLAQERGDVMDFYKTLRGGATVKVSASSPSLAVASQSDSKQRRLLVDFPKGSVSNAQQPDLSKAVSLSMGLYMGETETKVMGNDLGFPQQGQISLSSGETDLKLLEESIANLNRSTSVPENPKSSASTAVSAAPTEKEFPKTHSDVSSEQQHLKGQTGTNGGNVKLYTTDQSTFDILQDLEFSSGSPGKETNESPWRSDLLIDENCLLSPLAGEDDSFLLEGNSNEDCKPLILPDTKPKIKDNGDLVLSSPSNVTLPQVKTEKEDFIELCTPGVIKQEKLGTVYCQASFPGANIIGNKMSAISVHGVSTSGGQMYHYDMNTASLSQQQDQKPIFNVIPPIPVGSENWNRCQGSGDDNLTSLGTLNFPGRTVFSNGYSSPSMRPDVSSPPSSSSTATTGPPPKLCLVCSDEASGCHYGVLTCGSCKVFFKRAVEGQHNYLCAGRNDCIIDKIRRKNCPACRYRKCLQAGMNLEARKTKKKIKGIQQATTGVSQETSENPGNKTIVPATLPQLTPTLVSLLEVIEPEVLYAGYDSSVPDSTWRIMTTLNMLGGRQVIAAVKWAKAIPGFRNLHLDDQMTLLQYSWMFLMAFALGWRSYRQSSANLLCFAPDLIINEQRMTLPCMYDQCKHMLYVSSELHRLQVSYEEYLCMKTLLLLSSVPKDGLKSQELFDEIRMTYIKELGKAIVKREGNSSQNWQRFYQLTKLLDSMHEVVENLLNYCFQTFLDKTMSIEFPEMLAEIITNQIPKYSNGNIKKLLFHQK

Take `O=C(O)/C=C/c1cnc[nH]1`: the Potency entry in assay [1], in [2], in assay [3], in assay [4], in assay [5] and in assay [8] was “inactive” each time. The Potency result in [14], in [16] and in [17] was “inactive” in each case. Moreover, the call in [6], in [7], in assay [9], in assay [10], in assay [11] and in assay [12] was inactive. For the same molecule, the molecule was called inactive in assay [13] and in assay [15].
`C[C@@H](C1=C(CCN(C)C)Cc2ccccc21)c1ccccn1`: the Potency result in assay [18], in assay [2], in [3], in [4], in assay [5] and in assay [8] was “inactive” each time. Moreover, in assay [14], the Potency entry is “inactive”. Also, the call in assay [6], in assay [7], in [9], in assay [12], in assay [13] and in assay [15] was inactive.
In the case of `CCCCC(CC)COCCCN` (stereo not drawn), the Potency entry in assay [1], in [18], in [2], in assay [3], in [8] and in [19] was “inactive” each time. The Potency entry in assay [14], in assay [16], in assay [17] and in assay [20] was “inactive” throughout. The molecule was classed as inactive in assay [6], in assay [7], in [10], in assay [11], in assay [12] and in [13]. Moreover, the molecule was called inactive in [15].
`CCOc1ccc2[nH]cc(C(=O)NCc3ccccc3)c(=O)c2n1`: the Potency result in [18], in assay [2], in assay [3], in [4], in assay [8] and in [14] was “inactive” in each case. The Potency entry in [16] was “inactive”. For the same molecule, in assay [5], the Potency is 8.63 µM (active). The outcome in assay [6], in assay [7], in [9], in [10], in [11] and in [12] was inactive. Besides, the molecule was classed as inactive in assay [13] and in assay [15].
